Assay results taken from PMC7819943, “Rice protein-binding microarrays: a tool to detect cis-acting elements near promoter regions in rice”.
Whole data set: some 35,000 sequences, median “fluorescence intensity (a.u.)” near 10,000, cut for the highest 2% near 52,000. Many of the other results were omitted from the sample, so the highest values are more common in it than they were.

The sequences below were run against T1, OsWOX13 (Oryza sativa, UniProt Q5QMM3 1-267) (assay: protein-binding microarray (RPBM); PBS, 2% BSA, 51.3 ng/ul salmon testes DNA, 50 uM zinc acetate, 200 nM TF, 25 C, 1 h; high values mean tight binding). Details: protein: recombinant; tags: N-terminal polyhistidine and DsRed monomer fusion (pET32a); label: CyDye5-dUTP incorporated in the synthesized complementary strand; 3' TTTTT single-stranded linker to array surface; dsDNA, one strand shown.
T1 sequence: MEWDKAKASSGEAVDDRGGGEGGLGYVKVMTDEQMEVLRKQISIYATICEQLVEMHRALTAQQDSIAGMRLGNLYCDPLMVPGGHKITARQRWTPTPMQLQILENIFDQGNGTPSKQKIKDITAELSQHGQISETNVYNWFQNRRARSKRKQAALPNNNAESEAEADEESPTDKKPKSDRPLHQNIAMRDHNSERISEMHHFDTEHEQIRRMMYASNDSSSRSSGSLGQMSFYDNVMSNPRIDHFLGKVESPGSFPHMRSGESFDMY
In short: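 Transcription factors, each fused N-terminally to a polyhistidine tag and DsRed, were expressed in E. coli BL21-CodonPlus and purified on Ni–NTA. A custom Agilent array was made double-stranded by primer extension with Cy5-dUTP and blocked with 2% BSA. It was incubated with 200 nM protein in PBS, 2% BSA, salmon testes DNA and 50 µM zinc acetate at 25 °C for 1 h, then washed. The binding signal is per-feature fluorescence intensity (arbitrary units) read on an Axon 4000B scanner.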

Sequence | binding signal
GGTTGATTGTGAAGTTAATTATTTAACATCTCAATTATAACGGAGTCACCTAGTGCAG | 32800 fluorescence intensity (a.u.)
GGCCAGTAATTAACCATATTTATCATTTAAACTACTCAGTCGGAGTCACCTAGTGCAG | 9040 fluorescence intensity (a.u.)
AATGATCTGATGGATGTTCTCTCACGTTCAAATCAGAGGCCGGAGTCACCTAGTGCAG | 8430 fluorescence intensity (a.u.)
GCAGTCCATTAACACGTGATTAATTAAGTATTAGTTAATTCGGAGTCACCTAGTGCAG | 21800 fluorescence intensity (a.u.)
CTAAACCGCATAATAATTTACAGAAATGCCCCTCACCTCCCGGAGTCACCTAGTGCAG | 11300 fluorescence intensity (a.u.)
TAATGTGTGTGTATAATTAATTAAGCAGTGAAGTGAATCGCGGAGTCACCTAGTGCAG | 5650 fluorescence intensity (a.u.)
AAGGCACGTTGATTGGACTAGTAGTACTACTACGTAGTAGCGGAGTCACCTAGTGCAG | 18400 fluorescence intensity (a.u.)
AAAATCACTGGATTAATTGATTGCGTCGTACTATCATTGCCGGAGTCACCTAGTGCAG | 64600 fluorescence intensity (a.u.)
TTGCATGTTTGTGGATTGATACATTAGATATTGATCTATCCGGAGTCACCTAGTGCAG | 3540 fluorescence intensity (a.u.)
CCCTCAATCAGCTGGTCGGCTGGTCGCACACACCACGTTCCGGAGTCACCTAGTGCAG | 11500 fluorescence intensity (a.u.)
CTGATTTGACTGAATGAATGAATTAATTAATGAGATGTATCGGAGTCACCTAGTGCAG | 61600 fluorescence intensity (a.u.)
GGCAATCAATCAACCAATCACCAGCTTACAATTCGGCCACCGGAGTCACCTAGTGCAG | 59300 fluorescence intensity (a.u.)
GTGTTGTGATTCAATTAATTTGGCAGACACCAATTTGCTGCGGAGTCACCTAGTGCAG | 23200 fluorescence intensity (a.u.)
TATAATTACATTGTAACTGTATTGTAAATACATTTTAATTCGGAGTCACCTAGTGCAG | 5830 fluorescence intensity (a.u.)
AGCCATGCATCAACACGTAATTAAGTACTAGTTGACAGTGCGGAGTCACCTAGTGCAG | 4190 fluorescence intensity (a.u.)
CACTTAATCATATTCATCATATTCAAACGGGACCTAAGGGCGGAGTCACCTAGTGCAG | 8880 fluorescence intensity (a.u.)
ATTTTGTGGTAATCTATACAAATTACTATATCCCCAATTGCGGAGTCACCTAGTGCAG | 4670 fluorescence intensity (a.u.)
CTGAAATTGAAGTTAAATGCTACTAGTAATAATTGTACTACGGAGTCACCTAGTGCAG | 30100 fluorescence intensity (a.u.)
CACATAATTGAACTGCTAATTTTATTCTAGTCGGAAGCACCGGAGTCACCTAGTGCAG | 54600 fluorescence intensity (a.u.)
TATATTTATTATTTGCAGTTAATTATGTTACAAATAATAACGGAGTCACCTAGTGCAG | 4460 fluorescence intensity (a.u.)
GCTAATTAAATTAATAATTCATCTTAGGAATCACAGCGTCCGGAGTCACCTAGTGCAG | 39000 fluorescence intensity (a.u.)
TGGATTGAGATATTTATTTATGATGATCACATCTGCACCTCGGAGTCACCTAGTGCAG | 9980 fluorescence intensity (a.u.)
TCAATTAATTGATTTATAATGATTTGGTCTTATCAATCCCCGGAGTCACCTAGTGCAG | 53400 fluorescence intensity (a.u.)

Sequence | binding signal
TTGATTGCAGATCAAATGCATGCAATAAGAATGGAGATGGCGGAGTCACCTAGTGCAG | 19600 fluorescence intensity (a.u.)
ATCATGATTGCATGATTGATTGCACATTTGCATCATTTCCCGGAGTCACCTAGTGCAG | 63400 fluorescence intensity (a.u.)
TTAACTGATTGATGCTCAAGTGGATTGATCGATTTTGTTGCGGAGTCACCTAGTGCAG | 65500 fluorescence intensity (a.u.)
GTTTGTTAATTATTCACTAATCTCTAGTACTATAGTTGTACGGAGTCACCTAGTGCAG | 17100 fluorescence intensity (a.u.)
TATTTTGGACCCATGATAGATTGATTTAGAACATGCGGAGCGGAGTCACCTAGTGCAG | 11400 fluorescence intensity (a.u.)
TAATAATAATAATAATGCAAATTACCAAAATATAAGCCCACGGAGTCACCTAGTGCAG | 6280 fluorescence intensity (a.u.)
AGTGGTGATGGGCACAATGGTGATTAGAGTGGCGGAGATCCGGAGTCACCTAGTGCAG | 7460 fluorescence intensity (a.u.)
CTCTCTAGTAATTATCCATGTGCTCGTCTGGTTGGATTGGCGGAGTCACCTAGTGCAG | 5240 fluorescence intensity (a.u.)
CTCATTAATCTTGCTCATTAATCTTGCAATTAATCCAGAACGGAGTCACCTAGTGCAG | 4900 fluorescence intensity (a.u.)
TGTATGCGATTTGATTAAACTTTTAAAATGTTGATTATTACGGAGTCACCTAGTGCAG | 4680 fluorescence intensity (a.u.)
GCAGATTAGTTGTGGCAAACATTCTCTTGTGTGCAGCACTCGGAGTCACCTAGTGCAG | 3650 fluorescence intensity (a.u.)
TTGACATAATATAATCATGTGATATCTTATTGTAAAGATTCGGAGTCACCTAGTGCAG | 10400 fluorescence intensity (a.u.)
TATAAATTTAGTTAAATATATATAAAGAAGTTTGACTTATCGGAGTCACCTAGTGCAG | 9160 fluorescence intensity (a.u.)
CCAGCTTAATTGAGCCTGATTAGCCGAATCCATAATTGTGCGGAGTCACCTAGTGCAG | 63800 fluorescence intensity (a.u.)
TTTAATAATTTGTTTATAAAAGAAACTAAAGGGCACTGCTCGGAGTCACCTAGTGCAG | 12200 fluorescence intensity (a.u.)
ACTAATGATGGATTAATTAGGCTTAATATATTCATCTCGCCGGAGTCACCTAGTGCAG | 58100 fluorescence intensity (a.u.)
GAAATAATTGATTGAATCCTATTCTATCCTCTAAAATTCCCGGAGTCACCTAGTGCAG | 30900 fluorescence intensity (a.u.)
GCTGATTGATTCATTCTGATCTGAACATATAGACAACCATCGGAGTCACCTAGTGCAG | 54700 fluorescence intensity (a.u.)
AAGCATCAATTCGTTGCCTGATTAGTACAACACTGTTGTGCGGAGTCACCTAGTGCAG | 5420 fluorescence intensity (a.u.)
CTGTCAATCTGCATATATCTGTCTCTCTTACTCACTAACACGGAGTCACCTAGTGCAG | 8750 fluorescence intensity (a.u.)
CCGTGCTCAACTACCCAATCACTCCAAATTAAGCTCGCATCGGAGTCACCTAGTGCAG | 3750 fluorescence intensity (a.u.)
AATTACTACTACTAATTAGCTAGTAGCTAGTTTCTGTGCTCGGAGTCACCTAGTGCAG | 8060 fluorescence intensity (a.u.)
TTAATTATTTTGCTGACATGATTTGTTTTCATTTCGTTGACGGAGTCACCTAGTGCAG | 24100 fluorescence intensity (a.u.)
